ChEMBL document CHEMBL1961873, “Compounds: GSK PKIS; Assays: Nanosyn kinase panel” (2012)

Target: Insulin-like growth factor 1 receptor (Homo sapiens) (UniProt P08069)
Settings: at 1 µM
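Also: each value is a mean percent inhibition.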

Insulin-like growth factor 1 receptor (Homo sapiens), sequence (P08069 31-736 limits assumed): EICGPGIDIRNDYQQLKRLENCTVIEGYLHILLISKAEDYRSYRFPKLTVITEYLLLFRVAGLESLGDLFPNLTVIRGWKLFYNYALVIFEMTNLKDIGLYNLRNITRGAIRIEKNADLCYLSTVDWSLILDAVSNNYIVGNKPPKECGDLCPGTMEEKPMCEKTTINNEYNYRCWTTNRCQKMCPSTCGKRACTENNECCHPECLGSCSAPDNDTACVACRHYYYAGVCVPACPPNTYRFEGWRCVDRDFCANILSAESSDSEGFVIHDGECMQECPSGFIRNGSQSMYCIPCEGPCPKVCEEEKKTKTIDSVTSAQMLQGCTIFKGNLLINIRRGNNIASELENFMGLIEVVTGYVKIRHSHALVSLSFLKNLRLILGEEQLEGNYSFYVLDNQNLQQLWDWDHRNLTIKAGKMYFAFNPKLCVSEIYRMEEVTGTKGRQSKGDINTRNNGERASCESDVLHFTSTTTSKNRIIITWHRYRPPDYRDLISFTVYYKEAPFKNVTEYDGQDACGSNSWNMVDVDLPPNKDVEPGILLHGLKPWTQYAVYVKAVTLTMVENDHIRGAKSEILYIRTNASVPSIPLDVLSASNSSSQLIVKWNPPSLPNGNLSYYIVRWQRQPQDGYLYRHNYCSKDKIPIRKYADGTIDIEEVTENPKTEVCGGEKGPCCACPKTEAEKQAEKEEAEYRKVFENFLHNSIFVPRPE
Insulin-like growth factor 1 receptor (Homo sapiens), sequence (P08069 741-1367 limits assumed): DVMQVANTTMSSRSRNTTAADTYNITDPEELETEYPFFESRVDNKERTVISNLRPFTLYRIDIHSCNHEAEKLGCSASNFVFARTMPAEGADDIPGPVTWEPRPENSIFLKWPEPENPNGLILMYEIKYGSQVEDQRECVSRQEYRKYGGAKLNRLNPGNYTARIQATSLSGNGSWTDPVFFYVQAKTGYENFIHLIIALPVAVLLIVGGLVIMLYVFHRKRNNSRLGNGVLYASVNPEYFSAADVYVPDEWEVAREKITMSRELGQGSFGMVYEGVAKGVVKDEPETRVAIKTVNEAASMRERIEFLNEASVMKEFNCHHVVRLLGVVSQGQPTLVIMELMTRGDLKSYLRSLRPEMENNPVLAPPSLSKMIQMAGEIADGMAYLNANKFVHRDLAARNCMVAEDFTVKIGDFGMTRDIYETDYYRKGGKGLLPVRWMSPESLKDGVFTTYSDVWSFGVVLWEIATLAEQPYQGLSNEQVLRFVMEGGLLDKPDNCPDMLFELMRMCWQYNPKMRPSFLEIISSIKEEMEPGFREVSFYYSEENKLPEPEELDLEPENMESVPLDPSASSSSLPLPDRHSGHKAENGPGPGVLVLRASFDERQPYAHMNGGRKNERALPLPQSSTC

In order of falling inhibition:
1. COc1cc(Nc2nccc(-c3cnn4ncccc34)n2)cc(OC)c1  65.4%
2. CC(C)c1ccc(Nc2nccc(-c3cnn4ncccc34)n2)cc1  53.1%
3. N#Cc1cccc(Nc2nccc(-c3cnn4ncccc34)n2)c1  38.2%
4. O=C1Nc2ccccc2/C1=C/Nc1ccc2[nH]c(=O)[nH]c2c1  24.8%
5. COc1cccc(-n2ncc3c(N/N=C/c4ccc(C)cc4)ncnc32)c1  22.9%
6. NC(=O)c1cccc(Nc2nccc(Nc3cccc(F)c3)n2)c1  20.9%
7. CN(C)CCCn1c(-c2nonc2N)nc2cnccc21  9.74%
8. CN1CCN(C(=O)c2ccc(NC(=O)Nc3ccc(N(C)c4ccnc(Nc5ccc(CS(C)(=O)=O)cc5)n4)cc3)cc2)CC1  6.42%
9. NS(=O)(=O)c1ccc(Nc2cc(-c3cccc(O)c3)n[nH]2)cc1  5.23%
10. Cc1cc(O)cc(C)c1/C=C/c1cncc(C(=O)N(C)C)c1  5.15%
11. CCn1c(-c2nonc2N)nc2c(C#CC(C)(C)O)nc(OCCNC)cc21  3.53%
12. CN(C)c1cc2c(Nc3ccc4c(cnn4Cc4ccccc4)c3)ncnc2cn1  2.94%
13. CN(C)C(=O)O[C@H]1CN[C@H](C#Cc2cc3ncnc(Nc4ccc(OCc5cccc(F)c5)c(Cl)c4)c3s2)C1  2.88%
14. NS(=O)(=O)c1cccc(Nc2cc(-c3ccc(F)cc3)n[nH]2)c1  1.22%
15. Cc1cc(Cl)cc2c1NC(=O)C2=NNc1ccc(S(N)(=O)=O)cc1  0.19%
16. CN(C)C(=O)O[C@@H]1CN[C@@H](C#Cc2cc3ncnc(Nc4ccc(OCc5cccc(F)c5)c(Cl)c4)c3s2)C1  0%
17. COc1cccc(-n2ncc3c(N/N=C/c4ccc(S(C)(=O)=O)cc4)ncnc32)c1  -5.27%
